# Measured values published in the supplement of paper PMC6555819.
# What was measured:
# Experiment in all cases: PBM binding z-score (relative to random genomic background probes); higher = stronger binding; sequences stand for … in GC…GCGATTGACAGCGTAGAATGAAGG
# [1] = tested on: PPARg:RXRa DBDmut IVT, anti-RXR (DBD mutation: RXRa K156A/R161A, NR concentration 270 nM, RXRa partner concentration 90 nM)
# Summary of the method: (§1)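 For binding z-scores, the reference was random background probes on custom Agilent 4×180K protein-binding microarrays. These arrays were incubated 1 h with ligand-free nuclear receptor dimers in PBS pH 7.4, 2% milk, 0.02% Triton X-100, 1 mM DTT, 0.2 mg/mL BSA and 0.4 mg/ml salmon testes DNA. Fluorescence was scanned after antibody detection of each partner (one per run) and regression-normalized.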
# [2] = tested on: PPARg:RXRa IVT, anti-PPARg (NR concentration 270 nM, RXRa partner concentration 90 nM)
# Summary of the method: as §1
# [3] = tested on: PPARg DBDmut:RXRa IVT, anti-PPARg (DBD mutation: PPARg1 K132A/R137A, NR concentration 270 nM, RXRa partner concentration 90 nM)
# Summary of the method: as §1
# [4] = tested on: PPARg DBDmut IVT, anti-PPARg (DBD mutation: PPARg1 K132A/R137A, NR concentration 270 nM)
# Summary of the method: as §1
# [5] = tested on: PPARg homodimer (NR concentration 180 nM)
# Summary of the method: as §1
# [6] = tested on: PXR:RXRa (NR concentration 270 nM, RXRa partner concentration 90 nM)
# Summary of the method: as §1
# [7] = tested on: PXR homodimer (NR concentration 270 nM)
# Summary of the method: as §1
# [8] = tested on: RARa:RXR (NR concentration 270 nM, RXRa partner concentration 90 nM)
# Summary of the method: as §1
# [9] = tested on: RARa homodimer (NR concentration 270 nM)
# Summary of the method: as §1
# [10] = tested on: RARb:RXRa (NR concentration 270 nM, RXRa partner concentration 90 nM)
# Summary of the method: as §1
Sequence,PBM binding z-score [1],PBM binding z-score [2],PBM binding z-score [3],PBM binding z-score [4],PBM binding z-score [5],PBM binding z-score [6],PBM binding z-score [7],PBM binding z-score [8],PBM binding z-score [9],PBM binding z-score [10]
CCTCGGAGGACAGAAGCTCAGAGCTGTCCGCTTT,-0.36,-1.19,-1.19,-2.47,-1.01,-1.09,-1.12,-1.41,-0.553,0.0741
TGAATGAGGTTATAAGACCAGGGAACGTTGCAAA,1.18,1.75,0.985,0.561,0.257,0.794,-0.0148,1.33,0.0796,1.29
CCTACTGGGCCAGTCAGAGGTCATTGATCATATG,3.73,3.52,-0.533,-0.399,2.3,4.85,1.42,4.37,0.375,2.92
ATATGTAGGTTCAGGGTCATTCAGGTTGGTTCGC,3.41,4.69,1.38,1.25,3.72,5.44,5.1,5.15,2.39,3.41
ATCTCTAGGTAACGTTCAGTGAAAGATCGATAGA,3.29,2.87,1.78,1.73,0.504,0.0439,0.0107,0.445,0.865,0.556
TGTCAAAGTTCAAACGTAACGTAAGTATCCACAC,0.502,4.09,1.75,1.83,2.5,5.07,4.65,3.8,1.09,4.99
TCTTGTAGATCAAAGGTTAAGCAAGCCGAAGCCT,2.3,4.26,1.03,0.316,0.998,2.14,-0.0892,3.34,-0.483,2.11
ATCGAAAGTTCGAGGTGAGTATAGAGAAAGGGAA,-0.474,0.844,0.383,0.642,0.238,0.98,0.157,1.01,-0.05,2.53
CGTCAATGTTCAACTAAGGTAACGTAAAGCACGC,0.201,0.781,0.0203,0.928,0.877,0.252,0.0149,1.05,0.784,0.573
TCGAGTAGGCTAGTCGGGGCATTCAGCCAACATA,0.821,0.0917,-1.43,-1.24,-0.694,-0.462,-0.889,-0.446,-1.18,-0.223
ACAGACAGGTGATGAAGGTACCTCAGGCTATCAT,-0.0914,0.0194,0.29,0.042,-0.0635,-0.279,0.235,0.00944,-0.363,-0.00921
CCTGCTAGGTCATGGTCAGCTGATCTACAGTATG,4.74,4.18,0.184,0.177,2.39,2.18,-0.463,2.89,-0.136,4.21
AGAACGAGGGCAATGAGATGATAGCACGGGTGGC,3.28,2.47,1.03,0.417,0.45,0.149,0.0572,0.235,0.363,2.05
TGAATGAGGTAATAAGATCAGGGAACGTTGCAAA,0.356,1.03,0.129,-0.853,-0.59,-0.275,-0.242,-0.0415,-0.474,-0.231
AGAATGAGGTTATACGTAGATCAGGAAAGAAAGT,4.05,2.36,1.21,0.76,0.606,1.23,0.488,1.71,0.559,1.37
CCTCTTAGTTGACCATAAGGGCAACCGAAGCTCG,0.417,0.373,0.452,-0.136,1.43,0.861,0.453,1.04,0.928,1.7
CTTCCAAGGTCATAGGAGGTCAGTGAAGACAGAT,3.59,4.67,1.93,1.31,4.55,6.93,4.92,6.14,3.57,5.42
AGAATGAGGTTACCAAAGATCATGGAAACGCTTG,3.74,3.68,0.737,0.847,0.294,1.8,0.0925,2.58,0.108,2.11
GCTGCTAGGTAAACTGATGGTCAGCTAAAGCTCG,0.994,0.0303,-1.25,-0.794,-1.08,-0.636,-0.67,-0.68,-1.2,-0.155
ATATGTAGGTTTGCTGGGGTCATTCAGACTAGGC,3.16,3.12,1.39,1.41,1.83,5.71,7.95,4.72,1,2.53
CGTCCATGGTCAAAGGTCAGTGAAGAGATGACGG,0.409,3.55,0.423,0.425,6.15,4.15,0.407,5.38,0.504,4.41
GCATATAGCTAATACAAGGTGAAAGTCCGATTGT,0.11,0.315,0.87,-0.0254,0.259,0.262,0.241,0.651,0.533,0.107
ATATGTAGGTTAGCTGGGGTCATTTAGACTAGGC,6.26,6.32,1.68,2.06,2.64,6.23,3.22,5.08,0.828,2.89
GCCGACAGGTGAAACGCAGGTAACTCAGGGTGGC,0.757,0.528,-0.976,-1.57,-0.704,-0.343,-0.71,0.331,-1.11,0.705
